Results filed as inconclusive are left out. A call without a number means that no potency is given here. A number with no mark means an inactive call. Activity calls are given as the source filed them. The call rests on the fitted dose curve; in most records, active means well fitted cell-killing curve with a large enough effect; inconclusive means small, poorly fitted or top-dose-only effect, or effect the other way; inactive means flat fitted curve, though single readings scatter.
The compounds below were run on Tov112D (assay: Primary qHTS to identify gynecologic anti-cancer compounds using libraries of approved drugs and bioactive compounds (AID 1345084; further: nearly all actives have a fitted effect of over 55% in size)). Conditions: Gynecologic cancer cell panel viability, ATPlite luminescence, 48 h; series mostly up to 57.5 µM.
Summary of the method: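 Cytotoxicity screen measuring ATP content by luciferase luminescence. Each compound is applied at five concentrations for 48 h at 37 C with 5% CO2.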
With `CCCCc1ccc(NS(=O)(=O)c2ccc(F)cc2)cc1` the Potency was “inactive”. With `CC[C@@H]1C[C@]1(NC(=O)[C@@H]1C[C@@H]2CN1C(=O)[C@H](C(C)(C)C)NC(=O)OCC(C)(C)CCCCc1cccc3c1CN(C3)C(=O)O2)C(=O)NS(=O)(=O)C1CC1` the Potency was “inactive”. For `COc1ccccc1OCCN1CC(COc2cccc3[nH]c4ccccc4c23)OCC1=O` (configuration not stated), the Potency was “inactive”. For `CN(C)N(C)C(=O)[C@@]1(Cc2ccccc2)CCCN(C(=O)[C@@H](Cc2c[nH]c3ccccc23)NC(=O)C(C)(C)N)C1`, the Potency was “inactive”. In the case of `C[C@@H](NC(=O)c1ccc(C#Cc2cccc(F)c2)cn1)C(C)(C)O`, the Potency is reported as “inactive”. In the case of `COc1cc2c(cc1O)C1(Cc3ccc4c(c3C1O)OCO4)[N+](C)([O-])CC2` (configuration not stated), the Potency is reported as “inactive”. For `C/C=C(\C)C(=O)O[C@H]1C[C@](C)(O)[C@H]2CC=C(C)[C@H]2[C@@H]2OC(=O)[C@H](C)[C@H]21`, the Potency was “inactive”. With `CCNC1(C(N)=O)CCN(c2ncnc3c2nc(-c2ccccc2Cl)n3-c2ccc(Cl)cc2)CC1` the Potency was “inactive”. With `COc1ccccc1N1CCN(CC[C@@](C)(C(=O)C2CCCCC2)c2ccccc2)CC1` the Potency was “inactive”. In the case of `CC(C)(C)c1ccc(C(=O)Nc2cn3cc(-n4ccnc4)ccc3n2)cc1`, the Potency is reported as “inactive”. `COc1cc(CN(CCN)C(=O)c2cccs2)ccc1OCc1ccccc1` was tested, and the Potency was “inactive”. In the case of `CCN(CCNC(=O)Nc1ccccc1Br)c1cccc(C)c1`, the Potency is reported as “inactive”. For `CCCCOc1ccc(S(=O)(=O)n2c(C)nc3ccccc32)cc1`, the Potency was “inactive”. With `CCN(c1cc(-c2ccc(CN3CCOCC3)cc2)cc(C(=O)NCc2c(C)cc(C)[nH]c2=O)c1C)C1CCOCC1` the Potency was “inactive”. For `C=C1CC[C@@H](O)[C@]2(C)CC[C@H]3C(=C)C(=O)O[C@@H]3[C@@H]12`, the Potency was “inactive”. `CN[C@@H]1[C@H](O[C@H]2[C@H](O[C@@H]3[C@@H](O)[C@H](O)[C@@H](N=C(N)N)[C@H](O)[C@H]3N=C(N)N)O[C@@H](C)[C@]2(O)CO)O[C@@H](CO)[C@H](O)[C@H]1O` was tested, and the Potency was “inactive”. With `Cc1cc(C)c(S(=O)(=O)n2cc(C)cc2C)c(C)c1` the Potency was “inactive”. For `Cc1cn2c(n1)Cc1ccc(Cl)cc1C(c1ccc(N)cc1)=N2`, the Potency was “inactive”. `COc1c(C(C)C)c(O)c(O)c2c1C(OC)[C@H]1OC(=O)[C@@]23CCCC(C)(C)[C@H]13` (some centres not stated) was tested, and the Potency was “inactive”. With `CC(=O)OC[C@]12[C@H](OC(C)=O)[C@H](OC(=O)c3ccccc3)[C@@H]3[C@@H](OC(C)=O)[C@]1(OC3(C)C)[C@H](C)C[C@H](OC(C)=O)[C@@H]2OC(=O)c1ccccc1` the Potency was “inactive”. For `C=C1CCN([C@H](C)[C@](O)(Cn2cncn2)c2ccc(F)cc2F)CC1`, the Potency was “inactive”. With `COc1cccc(CN(C(=O)CC(C)(C)C)[C@H]2C[C@H](C(=O)N3CCNCC3)N(Cc3ccc4c(c3)OCO4)C2)c1` the Potency was “inactive”. `CC(=O)OC1C(O)CC2(C)C(CCC3(C)C2CC=C2C4C5(CCC(CO[C@@H]6O[C@H](CO)[C@@H](O)[C@H](O)[C@H]6O)(OC5=O)C4(C)O)C(O)CC23C)C1(C)C` (some centres not stated) was tested, and the Potency was “inactive”. `COc1ccc(-c2cnc3c(-c4cccc5ncccc45)cnn3c2)cc1` was tested, and the Potency was “inactive”. `O=S(=O)(c1ccccc1)N(CC(F)(F)F)c1ccc(C(O)(C(F)(F)F)C(F)(F)F)cc1` was tested, and the Potency was “inactive”. In the case of `CC(C)C(C)C(O)C1CC23CC(=O)C4(O)C(=C2CCC3C1C)C=CC1(O)CC(O)CCC14C` (configuration not stated), the Potency is reported as “inactive”. `CN(C)c1ccnc2sc3c(=O)n(N4CCCCCC4)cnc3c12` was tested, and the Potency was “inactive”. In the case of `CN1CCN(c2ccc(-c3cccc(CN4CCOCC4)c3)cc2NC(=O)c2c[nH]c(=O)cc2C(F)(F)F)CC1`, the Potency is reported as “inactive”. Compound `C[C@@H]1O[C@@H](O[C@H]2[C@@H](OC(=O)[C@]34CCC(C)(C)CC3C3=CCC5[C@@]6(C)C[C@H](O)[C@H](O[C@@H]7O[C@H](CO)[C@@H](O)[C@H](O)[C@H]7O[C@@H]7OC[C@@H](O)[C@H](O)[C@H]7O)[C@@](C)(C(=O)O)C6CC[C@@]5(C)[C@]3(C)CC4)OC[C@H](O)[C@@H]2O)[C@H](O)[C@H](O)[C@H]1O[C@@H]1OC[C@@H](O)[C@H](O)[C@H]1O` (some centres not stated) has an activity change, negative = cytotoxicity of -12.7% [at 6.55 µM]. For `CC1(C)CCCC2(C)C1C(OC(=O)/C=C/C=C/C=O)C=C1COC(=O)C12O` (configuration not stated), the Potency was “inactive”. In the case of `CC(=O)O[C@]1(C(C)=O)CC[C@H]2[C@@H]3CCC4=CC(=O)CCC4=C3[C@@H](c3ccc(N(C)C)cc3)C[C@@]21C`, the Potency is reported as “inactive”. In the case of `O=C(NCCO)c1cccc(-c2cc(Nc3ccc(OC(F)(F)F)cc3)ncn2)c1`, the Potency is reported as “inactive”.

Reference: PubChem BioAssay (NCATS)
